# Measurements taken from ChEMBL document CHEMBL3988442, “University of Dundee, Small-Polar-MMV Screening Library” (2021).
# For some assays here: Potency and affinity values are given separately.
# Key:
# Parameters in all cases: scale not given: direction of the effect not stated beside the values
# [1] = molecular target: Protein translocase subunit SecA (Escherichia coli (strain K12)) (UniProt P10408); assay: Assay to Identify E. coli SecA ATPase Inhibitors; assay type: functional; conditions: 30 µM
# Chain of Protein translocase subunit SecA (Escherichia coli (strain K12)) (P10408 whole entry): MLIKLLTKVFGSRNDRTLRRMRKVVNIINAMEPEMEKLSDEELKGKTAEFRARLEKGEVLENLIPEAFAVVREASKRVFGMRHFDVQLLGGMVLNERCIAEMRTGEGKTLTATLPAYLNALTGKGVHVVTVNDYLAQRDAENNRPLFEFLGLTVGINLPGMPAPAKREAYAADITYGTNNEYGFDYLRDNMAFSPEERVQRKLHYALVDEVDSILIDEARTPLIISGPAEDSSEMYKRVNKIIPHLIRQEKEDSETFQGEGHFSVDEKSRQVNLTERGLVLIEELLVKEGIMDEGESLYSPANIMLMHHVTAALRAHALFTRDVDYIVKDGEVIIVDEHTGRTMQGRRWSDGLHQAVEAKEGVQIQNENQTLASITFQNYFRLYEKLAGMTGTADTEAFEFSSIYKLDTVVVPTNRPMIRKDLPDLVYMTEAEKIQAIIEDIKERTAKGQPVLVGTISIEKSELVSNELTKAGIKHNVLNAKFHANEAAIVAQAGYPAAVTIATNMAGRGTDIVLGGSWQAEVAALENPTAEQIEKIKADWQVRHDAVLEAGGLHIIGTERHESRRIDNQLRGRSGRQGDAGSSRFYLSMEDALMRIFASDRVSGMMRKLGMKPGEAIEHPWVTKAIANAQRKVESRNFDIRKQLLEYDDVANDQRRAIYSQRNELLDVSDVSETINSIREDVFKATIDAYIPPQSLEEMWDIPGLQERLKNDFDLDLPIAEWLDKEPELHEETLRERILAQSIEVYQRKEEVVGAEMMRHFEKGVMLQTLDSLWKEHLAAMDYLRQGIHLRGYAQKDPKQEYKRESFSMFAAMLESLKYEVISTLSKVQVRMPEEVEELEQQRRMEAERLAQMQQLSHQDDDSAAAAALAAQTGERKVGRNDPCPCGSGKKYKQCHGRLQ
# [2] = molecular target: T1, Ubiquitin-activating enzyme e1, putative (Leishmania donovani (strain BPK282A1)) (UniProt E9BSI1); assay: Leishmania donovani Ubiquitin Activating Enzyme (LdE1); assay type: functional; conditions: 30 µM
# T1 sequence (whole entry): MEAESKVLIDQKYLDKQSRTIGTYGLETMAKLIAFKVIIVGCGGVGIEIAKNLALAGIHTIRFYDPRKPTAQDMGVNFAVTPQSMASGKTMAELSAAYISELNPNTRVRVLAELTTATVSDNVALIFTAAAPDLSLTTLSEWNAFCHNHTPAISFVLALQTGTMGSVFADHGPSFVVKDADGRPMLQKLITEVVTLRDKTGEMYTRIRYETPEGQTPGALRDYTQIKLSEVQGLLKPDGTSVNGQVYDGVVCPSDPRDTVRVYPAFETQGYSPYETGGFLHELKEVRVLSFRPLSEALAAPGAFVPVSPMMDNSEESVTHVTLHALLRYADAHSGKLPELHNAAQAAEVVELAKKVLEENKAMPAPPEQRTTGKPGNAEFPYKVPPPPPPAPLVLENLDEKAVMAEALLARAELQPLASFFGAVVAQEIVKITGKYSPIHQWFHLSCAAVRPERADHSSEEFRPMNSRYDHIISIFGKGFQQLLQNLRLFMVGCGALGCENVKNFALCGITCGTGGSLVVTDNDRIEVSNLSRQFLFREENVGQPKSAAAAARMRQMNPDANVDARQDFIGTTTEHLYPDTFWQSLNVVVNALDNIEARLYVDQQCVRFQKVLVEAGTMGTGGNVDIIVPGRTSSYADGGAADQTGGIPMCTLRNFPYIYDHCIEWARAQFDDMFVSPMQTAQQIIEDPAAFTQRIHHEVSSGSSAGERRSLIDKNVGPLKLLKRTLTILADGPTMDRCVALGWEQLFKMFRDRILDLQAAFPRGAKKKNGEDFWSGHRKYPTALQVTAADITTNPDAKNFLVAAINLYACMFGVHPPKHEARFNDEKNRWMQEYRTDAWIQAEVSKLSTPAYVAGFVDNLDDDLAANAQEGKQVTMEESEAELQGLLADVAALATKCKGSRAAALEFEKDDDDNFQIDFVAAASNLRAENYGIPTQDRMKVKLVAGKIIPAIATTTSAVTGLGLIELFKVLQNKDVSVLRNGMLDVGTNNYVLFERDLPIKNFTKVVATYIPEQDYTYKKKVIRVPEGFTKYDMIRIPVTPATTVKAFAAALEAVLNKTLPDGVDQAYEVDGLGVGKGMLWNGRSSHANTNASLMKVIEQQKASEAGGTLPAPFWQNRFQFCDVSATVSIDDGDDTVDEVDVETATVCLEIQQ
# [3] = molecular target: AMP-activated protein kinase, AMPK (Homo sapiens) (UniProt P54646+O43741+P54619+Q9UGJ0+Q9Y478+Q13131+Q9UGI9); assay: AMP-dependent Kinase enzyme assay. An in vitro enzyme assay that detects ADP turnover that is directly proportional to AMPK activity. This uses naive AMPK that is activated during the assay with MK-8722; assay type: functional; conditions: 30 µM
# [4] = molecular target: Sialic acid-binding Ig-like lectin 9 (Homo sapiens) (UniProt Q9Y336); assay: Hs-Siglec9 ALPHAscreen SOP 20170721; conditions: 10 µM
# Chain of Sialic acid-binding Ig-like lectin 9 (Homo sapiens) (Q9Y336 whole entry): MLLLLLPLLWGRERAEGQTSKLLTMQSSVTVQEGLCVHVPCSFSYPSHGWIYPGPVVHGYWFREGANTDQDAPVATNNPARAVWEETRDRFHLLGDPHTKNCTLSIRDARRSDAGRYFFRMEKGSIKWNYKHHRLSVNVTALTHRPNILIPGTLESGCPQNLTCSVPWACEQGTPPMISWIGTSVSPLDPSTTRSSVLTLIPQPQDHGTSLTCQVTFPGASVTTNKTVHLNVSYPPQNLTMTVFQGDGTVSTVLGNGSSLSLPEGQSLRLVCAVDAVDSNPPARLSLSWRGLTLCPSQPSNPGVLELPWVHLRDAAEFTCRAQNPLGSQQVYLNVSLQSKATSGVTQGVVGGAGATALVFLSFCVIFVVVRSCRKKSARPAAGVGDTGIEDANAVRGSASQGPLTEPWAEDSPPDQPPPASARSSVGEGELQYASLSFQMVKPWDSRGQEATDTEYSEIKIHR
# Trypanosoma cruzi = assay: Trypanosoma cruzi phosphomannomutase and mannose-1-phosphate guanylyltransferase assay; assay type: functional; conditions: 10 µM
# [5] = molecular target: T2, Arginase-2, mitochondrial (Homo sapiens) (UniProt P78540); assay: in vitro enzyme assay to detect the production of urea directly proportional to the activity of Arginase II; assay type: functional; conditions: 33.3 µM; note: in the data most compounds retested in dose-response had high values
# T2 sequence (whole entry): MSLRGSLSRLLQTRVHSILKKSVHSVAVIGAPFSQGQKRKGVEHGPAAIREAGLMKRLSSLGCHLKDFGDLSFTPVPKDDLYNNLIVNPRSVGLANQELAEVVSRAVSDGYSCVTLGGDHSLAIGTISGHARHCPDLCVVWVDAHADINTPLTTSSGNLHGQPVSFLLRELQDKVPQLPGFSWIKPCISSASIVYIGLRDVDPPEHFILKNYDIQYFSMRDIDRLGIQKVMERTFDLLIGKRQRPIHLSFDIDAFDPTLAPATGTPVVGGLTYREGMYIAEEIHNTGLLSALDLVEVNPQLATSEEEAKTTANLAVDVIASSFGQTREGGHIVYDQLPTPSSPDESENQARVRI
# [6] = molecular target: T3, Proteasome subunit beta (Trypanosoma cruzi) (UniProt O96673); assay: Trypanosoma cruzi proteasome chymotrypsin-like activity (TcProtChymo) assay.; note: in the data most compounds retested in dose-response had high values; assay type: functional; conditions: 9.37 µM
# T3 sequence (whole entry): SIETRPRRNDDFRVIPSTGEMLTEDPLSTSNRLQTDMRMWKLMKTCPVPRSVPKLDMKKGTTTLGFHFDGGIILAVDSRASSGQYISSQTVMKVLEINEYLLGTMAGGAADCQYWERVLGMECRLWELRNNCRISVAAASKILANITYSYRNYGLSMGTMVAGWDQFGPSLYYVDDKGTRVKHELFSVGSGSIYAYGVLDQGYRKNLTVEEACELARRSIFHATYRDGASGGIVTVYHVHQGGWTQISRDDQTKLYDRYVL
# Homo sapiens = organism: Homo sapiens; assay: To identify inhibition of the IFN signalling (Jak-Stat) pathway via expression of an eGFP reporter gene under the control of an IFN-stimulated response element (ISRE) containing MxA promoter.; assay type: functional; conditions: 30 µM
# [7] = molecular target: T4, Tyrosyl-tRNA synthetase, putative (Trypanosoma cruzi (strain CL Brener)) (UniProt Q4DSP6); assay: Trypanosoma cruzi tyrosyl tRNA synthetase (TcYRS) _High Tyrosine SOP; assay type: functional; conditions: 30 µM; note: in the data most compounds retested in dose-response had high values
# T4 sequence (whole entry): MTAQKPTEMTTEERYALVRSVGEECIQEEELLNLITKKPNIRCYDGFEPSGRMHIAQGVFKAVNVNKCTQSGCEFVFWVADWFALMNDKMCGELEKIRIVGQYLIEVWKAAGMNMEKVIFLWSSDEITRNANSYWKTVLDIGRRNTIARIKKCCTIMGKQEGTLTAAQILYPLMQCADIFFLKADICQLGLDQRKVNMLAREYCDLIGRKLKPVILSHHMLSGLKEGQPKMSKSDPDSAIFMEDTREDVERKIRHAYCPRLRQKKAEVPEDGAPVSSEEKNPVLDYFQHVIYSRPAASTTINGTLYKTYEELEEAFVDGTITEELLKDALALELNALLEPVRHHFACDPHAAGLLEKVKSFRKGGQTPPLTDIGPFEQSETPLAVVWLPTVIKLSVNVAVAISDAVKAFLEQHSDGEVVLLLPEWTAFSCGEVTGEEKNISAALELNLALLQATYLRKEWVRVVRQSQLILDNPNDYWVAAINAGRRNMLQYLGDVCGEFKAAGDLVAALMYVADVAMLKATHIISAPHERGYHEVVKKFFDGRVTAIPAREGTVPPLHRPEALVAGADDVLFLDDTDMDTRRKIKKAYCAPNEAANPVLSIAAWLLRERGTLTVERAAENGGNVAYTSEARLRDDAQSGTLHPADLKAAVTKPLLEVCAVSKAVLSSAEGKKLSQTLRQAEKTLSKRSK
# [8] = molecular target: T4, Tyrosyl-tRNA synthetase, putative (Trypanosoma cruzi (strain CL Brener)); assay: Trypanosoma cruzi tyrosyl tRNA synthetase (TcYRS) SOP; assay type: functional; conditions: 30 µM
# [9] = molecular target: Chromo domain-containing protein 1 (Saccharomyces cerevisiae (strain ATCC 204508 / S288c) (Baker's yeast)) (UniProt P32657); assay: ScCHD-1 Enzyme Inhibition Assay; assay type: functional; conditions: 30 µM; note: in the data most compounds retested in dose-response had high values
# Chain of Chromo domain-containing protein 1 (Saccharomyces cerevisiae (strain ATCC 204508 / S288c) (Baker's yeast)) (P32657 whole entry, the tested form may be a part): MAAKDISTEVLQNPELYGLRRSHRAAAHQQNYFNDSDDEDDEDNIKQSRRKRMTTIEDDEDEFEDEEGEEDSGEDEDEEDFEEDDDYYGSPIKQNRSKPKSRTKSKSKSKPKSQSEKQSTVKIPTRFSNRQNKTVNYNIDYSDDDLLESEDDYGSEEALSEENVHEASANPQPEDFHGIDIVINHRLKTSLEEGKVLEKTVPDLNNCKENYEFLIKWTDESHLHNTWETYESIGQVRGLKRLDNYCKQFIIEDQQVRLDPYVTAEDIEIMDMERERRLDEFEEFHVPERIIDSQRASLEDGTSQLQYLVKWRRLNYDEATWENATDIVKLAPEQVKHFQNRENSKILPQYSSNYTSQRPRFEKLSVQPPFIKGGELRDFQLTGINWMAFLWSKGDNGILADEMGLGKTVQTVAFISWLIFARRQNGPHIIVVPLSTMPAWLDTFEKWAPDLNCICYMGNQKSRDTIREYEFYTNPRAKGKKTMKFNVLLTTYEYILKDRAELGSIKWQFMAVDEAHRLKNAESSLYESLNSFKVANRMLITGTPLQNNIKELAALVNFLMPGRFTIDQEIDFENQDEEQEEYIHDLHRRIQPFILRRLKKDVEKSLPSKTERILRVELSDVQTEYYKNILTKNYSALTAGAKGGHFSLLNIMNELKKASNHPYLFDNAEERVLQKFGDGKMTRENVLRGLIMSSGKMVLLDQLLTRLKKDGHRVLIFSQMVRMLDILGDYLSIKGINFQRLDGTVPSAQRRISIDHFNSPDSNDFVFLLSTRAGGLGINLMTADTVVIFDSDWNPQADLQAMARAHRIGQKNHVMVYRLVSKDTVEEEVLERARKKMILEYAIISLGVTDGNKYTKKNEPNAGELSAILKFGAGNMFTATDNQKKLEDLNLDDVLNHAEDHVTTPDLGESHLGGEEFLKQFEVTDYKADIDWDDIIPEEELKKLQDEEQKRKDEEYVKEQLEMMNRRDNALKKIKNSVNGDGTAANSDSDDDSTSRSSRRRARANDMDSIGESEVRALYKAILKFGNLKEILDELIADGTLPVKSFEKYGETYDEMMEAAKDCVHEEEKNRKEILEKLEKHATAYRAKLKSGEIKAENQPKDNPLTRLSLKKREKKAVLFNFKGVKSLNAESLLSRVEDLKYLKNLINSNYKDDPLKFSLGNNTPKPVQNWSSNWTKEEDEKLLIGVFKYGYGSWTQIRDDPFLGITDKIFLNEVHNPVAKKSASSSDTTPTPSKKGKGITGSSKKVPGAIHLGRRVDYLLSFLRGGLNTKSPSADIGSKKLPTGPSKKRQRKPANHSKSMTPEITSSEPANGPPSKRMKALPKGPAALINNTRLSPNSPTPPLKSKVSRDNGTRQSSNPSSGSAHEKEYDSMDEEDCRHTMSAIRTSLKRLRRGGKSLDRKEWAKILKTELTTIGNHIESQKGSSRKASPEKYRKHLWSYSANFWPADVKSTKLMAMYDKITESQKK
Compound,Percent Effect [1] [%],Percent Effect [2] [%],Percent Effect [3] [%],Percent Effect [4] [%],Percent Effect (Trypanosoma cruzi) [%],Percent Effect [5] [%],Percent Effect [6] [%],Percent Effect (Homo sapiens) [%],Percent Effect [7] [%],Percent Effect [8] [%],Percent Effect [9] [%]
CC(C)c1nnc2n1CCN(CC(=O)Nc1nncs1)C2,-0.203,13,1.97,-3.59,5.19,5.68,8,-15.7,2.86,14.1,-14.6
CC(O)CN1CCN(C(=O)c2ccc(Cn3cccn3)cc2)CC1 (configuration not stated),-4.02,18.9,-8.57,7.3,7.08,-9.22,6.67,3.34,7.39,25.9,-12.3
COc1ccc(Cl)cc1NCC(=O)NCCNc1cnccn1,-3.85,-5.41,2.13,13.2,-2.17,-2.4,3.96,-1.56,4.43,13.6,-3.88
COc1ccc(-n2cnnc2SCC(C)(C)O)cn1,-0.589,2.67,-3.7,25.4,3.02,16.7,-5.75,15.9,3.83,3.7,-1.24
Cc1nn(C)c(C)c1C1CCCN1C(=O)CCNc1ncccn1 (configuration not stated),-5.59,18.4,-8.92,11.3,5.32,-8.63,-1.1,-2.96,3.45,18.5,-4.96
Cc1cc(-c2nnc(SCC(=O)O)n2C(C)c2ccccc2)nn1C (configuration not stated),-4.08,12.5,-0.551,18.6,6.32,1.77,14.9,7.01,9.47,12.8,-1.69
c1ccc(NCc2cn3c(n2)CN(Cc2cccnc2)CC3)nc1,-5.07,13.5,2.94,-3.31,-2.83,4.78,23.6,4.12,-1.08,10.3,0.00712
N#Cc1cccnc1NCCNC(=O)N1CCCSCC1,-3.35,2.7,-4.19,3.38,8.11,-2.38,14.3,-19.3,3.7,12.2,-6.59
O=C(CSc1ccc2c(c1)OCCO2)NS(=O)(=O)C1CCCCC1,-2.58,-1.39,3.64,-7.65,-6.71,3.09,11.4,9.49,-1.05,-5.13,-0.962
CC(=O)N1CCN(c2cc(C3CN(C)CCO3)nc(C)n2)CC1 (configuration not stated),-3.82,12.2,9.39,0.199,-3.36,-1.16,14.8,12.3,5.38,14.3,-1.64
CCS(=O)(=O)N(C)C(=O)c1cc(C)n(-c2cccc(OC)c2)c1C,-6.4,20.2,-7.29,7.26,3.68,-5.32,4.34,28.1,4.43,21.5,-8.76
COCC(=O)N1CC[C@@H]2CN(Cc3cccc(Cl)c3)S(=O)(=O)[C@@H]2CC1,-3.3,10.7,-2.58,-5.34,-6.18,-55,9.74,5.42,-3.12,12.5,-5.91
Cn1c(Cn2cccn2)nnc1C1CCCN(c2ccncc2)C1 (configuration not stated),-2.64,2.7,-4,11.4,3.86,-1.43,17.6,11.9,6.88,19.5,-1.63
Cc1nc(CN2CCN(C(=O)c3ccn(C)c(=O)c3)CC2)cs1,-3.89,19,-4.58,-0.681,2.15,-4.52,15.9,10.6,9.38,15.2,-25.7
Cc1cccc(S(=O)(=O)NCC(C)N2CCN(C)CC2)c1Cl (configuration not stated),-5.19,2.6,-2.53,-0.382,-0.492,-2.76,2.83,7.45,0,3.7,0.187
c1cnnc(N2CCCC2CNc2ncnc3c2CCC3)c1 (configuration not stated),-5.27,1.27,4.89,-6.25,-1.95,3.66,1.54,-1.2,11.5,15.2,1.39
CCCS(=O)(=O)c1ncc(CN2CCC(CO)CC2)n1CC1CCCO1 (configuration not stated),0.687,-6.94,-2.25,-1.43,-5.34,0.442,4.74,-4.14,0,-7.69,5.71
CC(=O)Nc1ccc(CNC2CC(=O)N(Cc3cccc(F)c3)C2)cc1 (configuration not stated),-2.91,0,-1.25,1.06,-2.7,-3.33,1.55,-18.6,2.65,7.32,-0.408
CC(C)c1nnc2n1CCN(C(=O)CN1CCc3sccc3C1)C2,-3.25,5.26,-8.35,-4,7.71,4.6,-2.34,0.728,3.43,7.32,-5.85
Cc1ccn(-c2ccccc2NCc2ncc[nH]2)n1,-7.12,8.22,-9.03,-1.61,0.783,3.18,9.41,-4.65,4.3,10,-3.33
Cc1ccc(C)c(OCCN2CCC(N3CCNC3=O)CC2)c1,-3.83,10.8,-16.9,6.39,-2.69,2.03,1.62,6.79,4.95,13.4,-0.537
CC(C)NS(=O)(=O)c1cc(C(=O)O)cc(-c2ccccc2CN(C)C)c1,-5.51,0,-1.94,-2.62,-6.16,4.22,3,1.46,1.07,3.7,-3.44
